Screens as filed in PubChem BioAssay.
Only a sample is shown.
aSyn UTR act = Activators working through SNCA 5'UTR binding (MLPCN). alpha-synuclein 5'UTR reporter, activators screen. activity score, % (tested at 7.5 µM), hits read low. 7.1% of 300,000 active. AID 1814; in the data active = activity score below about -60%
The depositor's hits bear a star.

CCOC(=O)Nc1ccc2nc(N3CCCCCC3)sc2c1 was read as aSyn UTR act -313.0*.
O=C(NC(=S)Nc1ccc(Cl)cn1)c1cccs1 was read as aSyn UTR act -92.3*.
For FC(F)Sc1ccc(NC(=S)NCc2ccccc2)cc1 the results were aSyn UTR act -70.3*.
Cc1cc(C(=O)Nc2cccc3cccnc23)ccc1[N+](=O)[O-] was read as aSyn UTR act -105.5*.
O=[N+]([O-])c1ccc(O)c(C=Nc2ccc3c(c2)OCO3)c1 was read as aSyn UTR act -86.4*.
`COc1cccc(-c2cc(C(=O)Nc3ccc4c(c3)OCO4)no2)c1` gave aSyn UTR act -66.1*.
For CN(C)CCCN(C(=O)c1sc2ccccc2c1Cl)c1nc2ccc(F)cc2s1 the results were aSyn UTR act -98.8*.
Screening O=C(CN1CCOCC1)Nc1nc2ccc([N+](=O)[O-])cc2s1 returned aSyn UTR act -62.3*.
CCOC(=O)C(=O)Nc1nc(-c2ccc3c(c2)CCN3C(=O)C2CC2)c(C)s1 was read as aSyn UTR act -76.4*.
Screening C/C(=N\OC(=O)c1ccccc1)c1cc(-c2ccc(Cl)cc2)no1 returned aSyn UTR act -151.7*.
For COc1ccc(-c2cc(C(=O)Nc3ccc(C)c(N)c3)c3ccccc3n2)cc1 the results were aSyn UTR act -82.0*.
Screening Cc1cc(=O)oc2cc(NC(=O)c3cccc(S(C)(=O)=O)c3)ccc12 returned aSyn UTR act -97.1*.
For O=C(Nc1ccc2c(c1)OCCO2)c1cccc(S(=O)(=O)N2CCOCC2)c1 the results were aSyn UTR act -87.8*.
COc1cc(OC)cc(C(=O)Nc2ccc(NC(=O)c3ccco3)c(C)c2)c1 was read as aSyn UTR act -123.5*.
`CCSc1nnc(NC(=O)c2ccc(Br)s2)s1` gave aSyn UTR act -89.3*.
Screening CCNS(=O)(=O)c1ccc(NC(=O)Nc2ccccc2OC)cc1 returned aSyn UTR act -79.2*.
`COc1ccc(OCCN2C(=O)c3cccc(N)c3C2=O)cc1` gave aSyn UTR act -97.7*.
For COc1ccccc1-c1nnc(NC(=O)C2=COCCO2)o1 the results were aSyn UTR act -74.6*.
`C/C(=N\Nc1cccc2cccnc12)c1ccc(N)cc1` gave aSyn UTR act -92.8*.
Screening CC(=O)c1cccc(NC(=O)c2noc3c2CCc2ccccc2-3)c1 returned aSyn UTR act -167.9*.
Screening N/C(=N\N=C\c1ccc(Br)o1)c1nonc1N returned aSyn UTR act -115.7*.
Screening Cc1cc(=O)c2cc3nc(-c4cccnc4)oc3c(Br)c2o1 returned aSyn UTR act -67.4*.
CCn1ncc(Br)c1C(=O)Nc1ccc2c(c1)OCCO2 was read as aSyn UTR act -93.6*.
CCOc1ccc(-c2nnc(-c3cccs3)o2)cc1OCC was read as aSyn UTR act -86.0*.
`Cc1cc(C)c2c(N)c(C(=O)Nc3ccc(C)c(C)c3)sc2n1` gave aSyn UTR act -63.0*.
`O=C(N/N=C\c1c(O)ccc2ccccc12)c1ccc(O)cc1` gave aSyn UTR act 75.3.
Screening Cc1ccc(NC(=O)CN(C)S(=O)(=O)c2cccs2)cc1C returned aSyn UTR act -86.2*.
For CC(C)NC(=S)N/N=C/c1sc(N2CCCCC2)nc1-c1cccs1 the results were aSyn UTR act -68.5*.
For CCCSc1nc2c(cnn2-c2ccccc2)c(=O)n1N the results were aSyn UTR act -83.0*.
Brc1ccc(C2=NC(Cc3ccccc3)CO2)cc1 (configuration not stated) was read as aSyn UTR act -175.5*.
`Cc1nc(CC(=O)Nc2nc(-c3ccccc3)cs2)cs1` gave aSyn UTR act -65.6*.
CCNC(=S)NNC(=O)c1cc(-c2cccc(OCC)c2)nc2ccccc12 was read as aSyn UTR act -89.0*.
For O=C(O)c1ccc2oc(SCC(=O)N3CCCCC3)nc2c1 the results were aSyn UTR act -88.1*.
CC1CCc2sc(C(=O)NCc3ccccn3)cc2C1 (configuration not stated) was read as aSyn UTR act -112.2*.
`COc1ccc(OC)c2sc(N(CCCN(C)C)C(=O)c3ccc(S(=O)(=O)N4CCc5ccccc5C4)cc3)nc12` gave aSyn UTR act 100.3.
CCc1ccc(NC(=O)C2(C)Cc3ccccc3C(=O)O2)cc1 (configuration not stated) was read as aSyn UTR act -142.0*.
`CCn1nccc1C(=O)Nc1ccc(C)c(C)c1` gave aSyn UTR act -177.6*.
COc1ccc(C(=O)/C(C#N)=N/Nc2ccc([N+](=O)[O-])cc2)cc1 was read as aSyn UTR act 102.1.
Screening O=c1cc(-c2ccccc2Cl)oc2c(Br)ccc(O)c12 returned aSyn UTR act -129.5*.
Cc1cccc(Nc2n[nH]c(C)c2[N+](=O)[O-])c1 was read as aSyn UTR act -140.4*.
CCc1nc(SCc2ccc(Cl)cc2)n[nH]1 was read as aSyn UTR act -49.4*.
`Cc1ccc(NC(=O)c2noc3c2CCc2ccccc2-3)cc1` gave aSyn UTR act -205.2*.
Screening Nc1ccc2c(c1)sc1ccccc12 returned aSyn UTR act -147.9*.
CCOc1cccc2sc(N(CCCN(C)C)C(=O)c3ccc(S(=O)(=O)N(C)Cc4ccccc4)cc3)nc12 was read as aSyn UTR act 55.9.
CNc1cccc2c1C(=O)c1ccccc1C2=O was read as aSyn UTR act -119.3*.
Screening O=C1c2ccccc2S(=O)(=O)N1Cc1nc2ccccc2s1 returned aSyn UTR act 111.7.
`CCOc1cc(-c2nc3ccccc3s2)ccc1O` gave aSyn UTR act -98.4*.
For CCc1ccc2nc(NC(=O)C3CSC4(C)CCC(=O)N34)sc2c1 (configuration not stated) the results were aSyn UTR act -107.4*.
For N/C(=N\OC(=O)c1ccc(Cl)cc1)c1ccn[nH]1 the results were aSyn UTR act -76.8*.
Screening O=C(c1ccc(F)cc1)c1ccc(N2CCCC2)cc1 returned aSyn UTR act -146.8*.
`Cc1ccc(-n2nnc(-c3cccnc3Cl)n2)cc1` gave aSyn UTR act -78.1*.
Screening COc1cccc(OC)c1C(=O)NNC(=O)c1cccc(COc2ccc3c(c2)CCC3)c1 returned aSyn UTR act -90.9*.
For CCc1ccc(OCC(=O)Nc2ccncc2)c(Br)c1 the results were aSyn UTR act -441.9*.
COc1cccc(-c2nc3sc4c(c3c(=O)[nH]2)CCCCC4)c1 was read as aSyn UTR act -266.5*.
Screening Cc1cccc(C)c1NC(=S)N=Nc1c(O)n(C)c2ccc(S(=O)(=O)N3CCOCC3)cc12 returned aSyn UTR act 71.4.
Screening CC(=O)N1CCN(S(=O)(=O)c2cccc(C(=O)Nc3ccc(C)cn3)c2)CC1 returned aSyn UTR act -71.4*.
For Oc1ccc(/C=N/N2CCCCC2)c(O)c1 the results were aSyn UTR act -92.9*.
For CN(C)c1ccc(NC(=O)c2ccc(N3CCOCC3)nc2)cc1 the results were aSyn UTR act -62.3*.
`Cc1cc(-c2n[nH]c(=S)n2/N=C/C(Cl)=C/c2ccccc2)n[nH]1` gave aSyn UTR act -164.3*.
Screening CC1CCN(C(=O)CCN2C(=O)/C(=C/c3cccs3)SC2=S)CC1 returned aSyn UTR act -74.7*.
`O=C(Nc1ccc(NC(=O)c2ccco2)cc1)c1ccc2c(c1)OCCO2` gave aSyn UTR act 60.9.
`COc1ccc(OC)c(-c2cc(C(=O)Nc3c(C)nn(Cc4ccccc4Cl)c3C)no2)c1` gave aSyn UTR act 58.5.
`O=[N+]([O-])c1ccc(/C=C/c2nc3ccc([N+](=O)[O-])cc3[nH]2)cc1` gave aSyn UTR act -165.0*.
